# The list is not random: actives were taken first. Their share in the collection is about 3.7%.
# Nrf2 ARE act: activators of Nrf2 (ARE) signaling. AREc32 ARE-luciferase reporter (MCF7-derived line), luminescence, 24 h. Potency, µM (series often up to 46.1 µM), without a hit: top-dose activation, hits mostly activators. 410,000 compounds, 0.31% hits. AID 624171; note: % of control where 0% means no effect; nearly all actives have a fitted effect of over 65% in size
#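 Nrf2 activation is followed as ARE-luciferase induction in the AREc32 line after one day of compound treatment; luminescence is read with Steady-Glo.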
# ELG1 repair inh: blocks ELG1-dependent DNA repair in HEK293T cells. HEK293T ELG1-luciferase reporter, luminescence, 16 h; DNA damage induced by 5-fluorouridine. 330,000 compounds, 2.3% hits. AID 504467. Potency, µM (titrated, usually from 46.1 µM), inactives show at the highest dose activity change, negative = inhibition, most hits filed as inhibitors; note: % is set by controls: 0 for no effect and ±100 for the full control effect; nearly all actives have a fitted effect of over 55% in size
#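 HEK293T cells expressing luciferase-tagged ELG1 (2,000/well) received 5-Fluorouridine plus compound or DMSO for 16 hr at 37 °C. Luciferase was read by ONE-Glo luminescence after 30 min at room temperature.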
# A549 viability: kills or reduces viability of A549 cells in Nrf2 counter-screen. A549 ARE-Fluc cells, CellTiter-Fluor viability, 18-24 h. Potency, µM (top dose mostly 46 µM), for the others: at the highest dose activity change, negative = cytotoxicity, most hits filed as inhibitors. 390,000 compounds, 0.16% hits. AID 504648; note: % is set by controls: 0 for no effect and ±100 for the full control effect
#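 A549 ARE-Fluc cells in 5% FBS OPTI-MEM, 5000 cells/well, rested 2 h then exposed to compounds in concentration-response for 18-24 h at 37 °C. Viability by CellTiter-Fluor fluorescence (Ex 405/Em 525) after 30 min; luciferase luminescence (BugLite, 15 min, RT) read afterwards.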
# Nrf2 block: blocks Nrf2 signaling; A549 ARE-Fluc reporter, luciferase luminescence, 18-24 h; Potency, µM (top dose mostly 46 µM), without a hit: top-dose activity change, negative = inhibition, usual class: inhibitors; 360,000 compounds, 2.1% hits; note: % is set by controls: 0 for no effect and ±100 for the full control effect; nearly all actives have a fitted effect of over 60% in size
#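 A549 ARE_Fluc cells, 5000/well, 5% FBS OPTI-MEM; compounds in dose-response, 18-24 h at 37 °C/5% CO2; CellTiter-Fluor viability read (Ex 405/Em 525), then BugLite luciferase luminescence = Nrf2 activity.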
# An asterisk follows results filed as active; ? = inconclusive; / = not tested or not shown; [ ] = another dose, or the depositor's remark. Calls come from the whole dose curve; as a rule, active = well fitted curve in the direction sought with a large enough effect; inconclusive = small, poorly fitted or top-dose-only effect, or another doubt; inactive = no such curve, though single readings can be large; an effect the other way counts as inactive or inconclusive. Potency is the fitted concentration of half-maximal effect.
SMILES,Nrf2 ARE act,ELG1 repair inh,A549 viability,Nrf2 block
CCC(=O)N1CCc2cc(S(=O)(=O)CCC(=O)Nc3ccc(Cl)c(C(F)(F)F)c3)ccc21,23%,/,-2%,21µM*
CCCn1c(C)cc(/C=C(\C#N)C(=O)OCC(=O)N(CC)c2c(N)n(Cc3ccccc3)c(=O)[nH]c2=O)c1C,3%,/,-4%,6%
O=C1c2ccccc2CC1Sc1nnc(-c2ccccn2)o1 (stereo not given),13µM*,?,7%,?
O=C(Nc1ccc(F)cc1)Nc1ccc(N2CCCC2)c(S(=O)(=O)Nc2ccccc2Cl)c1,3%,?,?,23µM*
N#Cc1ccsc1NC(=O)COC(=O)CCS(=O)(=O)c1ccccc1,0%,-3%,5%,3%
COc1cccc(-n2c(=O)c3c(C)c(C(=O)N(C)C)sc3n(CC(=O)Nc3ccc(C)cc3Cl)c2=O)c1,0%,/,-1%,/
Cc1nc(N2CCN(c3ccccn3)CC2)c2c(C)c(C(=O)Nc3c(F)cc(F)cc3Br)sc2n1,0%,23µM*,-7%,?
O=C(NC(=S)N(CCc1ccccc1)CCc1ccccc1)c1ccco1,?,-3%,-20%,18µM*
O=C(Nc1cccc(-c2nnc(-c3ccco3)o2)c1)c1ccccc1,2%,-26%,2%,?
Cc1cccc2sc(NC(=O)c3ccc(Cl)s3)nc12,7.1µM*,?,7%,20%
COc1ccc(N2CCN(C(=O)CSc3nnc4c(C)cc5ccccc5n34)CC2)cc1,-1%,23µM*,2%,-2%
CC(=O)c1ccc(N2CCN(C(=O)/C=C/c3ccc(S(=O)(=O)N4CCOCC4)cc3)CC2)cc1,0%,?,-10%,?
CS(=O)(=O)c1ncc(Cl)c(C(=O)N2CCN(c3cccc(Cl)c3)CC2)n1,-6%,/,18µM*,7.3µM*
O=c1[nH]c2ccc(S(=O)(=O)N3CCN(S(=O)(=O)c4ccc5c(c4)OCCO5)CC3)cc2[nH]c1=O,/,/,-4%,12%
O=C(CN1CCN(Cc2ccccc2Cl)CC1)N/N=C/C=C/c1ccco1,?,5%,-1%,-13%
Cc1ccc(N/C(N)=N/c2nc(C)cc(N3CCCCC3)n2)c(C)c1,0%,16µM*,?,13µM*
CCCN(Cc1ccccc1)C(=S)Nc1ccc(F)cc1,0%,-8%,5%,0%
Cc1ccc(NS(=O)(=O)c2c(C)nc3sc(C)c(C)n3c2=O)cc1F,3%,/,1%,21µM*
O=C(OCC(=O)N1CCN(C(=O)c2ccco2)CC1)c1cn(-c2ccccc2)nc1-c1ccccc1,4%,?,-3%,-5%
CCOc1ccc(CNC(=O)c2cnc3sc(N(CC)CC)nn3c2=O)cc1OC,-1%,/,7%,-29%
O=C(Nc1cc(Br)ccc1O)c1cc(-c2ccco2)on1,4.5µM*,?,-5%,?
CCN1/C(=C/C(C)=C/c2sc3ccccc3[n+]2CC)Sc2ccccc21,-2%,1.8µM*,21µM*,8.2µM*
O=C(O)c1cc(O)c2c(c1)[C@@H]([C@H]1c3cc(C(=O)O)cc(O)c3C(=O)c3c(O[C@@H]4O[C@H](CO)[C@@H](O)[C@H](O)[C@H]4O)cccc31)c1cccc(OC3O[C@H](CO)[C@@H](O)[C@H](O)[C@H]3O)c1C2=O (stereo not given in full),-1%,-9%,-9%,-18%
O=C(Nc1cnc2ccccn2c1=O)c1ccc(Cl)cc1Cl,-1%,?,-6%,?
CCOC(=O)N1CCN(c2ccc(S(=O)(=O)N3CCOCC3)cn2)CC1,-1%,12%,0%,?
SMILES,Nrf2 ARE act,ELG1 repair inh,A549 viability,Nrf2 block
Cc1cccc(COCC(Cc2ccccc2)N2CCN(C(=O)c3cccc(Cl)c3)CCC2=O)c1 (stereo not given),5%,?,?,21µM*
c1ccc(CNc2nc(-c3cccnc3)nc3ccccc23)cc1,0%,?,-8%,-19%
C=CC[C@H](CC(=O)OC(C)(C)C)C(=O)OC[C@H]1CCCN1C(=O)[C@@H](CC=C)CC(=O)N(CCO)Cc1ccccc1,3%,?,-13%,-10%
COc1ccc(NC(=O)COC(=O)c2c3c(nc4ccccc24)CCCC3)cc1Cl,-1%,18µM*,?,23µM*
Cc1nnn(C23C[C@@H]4C[C@@H](CC(C(=O)N5CCN(c6ccccc6)CC5)(C4)C2)C3)n1,-1%,23µM*,-4%,-4%
COc1cccc(NC(=O)Nc2nc(-c3ccc(OC)c(OC)c3)cs2)c1,-2%,4.1µM*,16µM*,7.3µM*
COc1ccc(-n2cc(-c3ccc(OC(F)F)cc3)[n+]3c2CCCCC3)cc1,-1%,5.2µM*,-7%,-6%
COCCn1c(C)cc(C(=O)CSc2nc3ccccc3c(=O)[nH]2)c1C,2%,?,-17%,-27%
